# Sampled rows, rich in hits. Any-hit rate of the full collection: about 3.3%.
# BRCT inh red: inhibitors of human BRCA1 BRCT-phosphoprotein interaction (red fluorophore) | BRCT-phosphopeptide binding, red fluorescence polarization | Potency, µM (titrated, usually from 76.9 µM), for inactives: at the highest dose activity change, negative = inhibition, usual class: inhibitors | 75,000 tested, 0.03% active | AID 892; also: % is scaled to controls: 0 for no effect and ±100 for the full control effect
# Target sequence (P38398 whole entry, looked up): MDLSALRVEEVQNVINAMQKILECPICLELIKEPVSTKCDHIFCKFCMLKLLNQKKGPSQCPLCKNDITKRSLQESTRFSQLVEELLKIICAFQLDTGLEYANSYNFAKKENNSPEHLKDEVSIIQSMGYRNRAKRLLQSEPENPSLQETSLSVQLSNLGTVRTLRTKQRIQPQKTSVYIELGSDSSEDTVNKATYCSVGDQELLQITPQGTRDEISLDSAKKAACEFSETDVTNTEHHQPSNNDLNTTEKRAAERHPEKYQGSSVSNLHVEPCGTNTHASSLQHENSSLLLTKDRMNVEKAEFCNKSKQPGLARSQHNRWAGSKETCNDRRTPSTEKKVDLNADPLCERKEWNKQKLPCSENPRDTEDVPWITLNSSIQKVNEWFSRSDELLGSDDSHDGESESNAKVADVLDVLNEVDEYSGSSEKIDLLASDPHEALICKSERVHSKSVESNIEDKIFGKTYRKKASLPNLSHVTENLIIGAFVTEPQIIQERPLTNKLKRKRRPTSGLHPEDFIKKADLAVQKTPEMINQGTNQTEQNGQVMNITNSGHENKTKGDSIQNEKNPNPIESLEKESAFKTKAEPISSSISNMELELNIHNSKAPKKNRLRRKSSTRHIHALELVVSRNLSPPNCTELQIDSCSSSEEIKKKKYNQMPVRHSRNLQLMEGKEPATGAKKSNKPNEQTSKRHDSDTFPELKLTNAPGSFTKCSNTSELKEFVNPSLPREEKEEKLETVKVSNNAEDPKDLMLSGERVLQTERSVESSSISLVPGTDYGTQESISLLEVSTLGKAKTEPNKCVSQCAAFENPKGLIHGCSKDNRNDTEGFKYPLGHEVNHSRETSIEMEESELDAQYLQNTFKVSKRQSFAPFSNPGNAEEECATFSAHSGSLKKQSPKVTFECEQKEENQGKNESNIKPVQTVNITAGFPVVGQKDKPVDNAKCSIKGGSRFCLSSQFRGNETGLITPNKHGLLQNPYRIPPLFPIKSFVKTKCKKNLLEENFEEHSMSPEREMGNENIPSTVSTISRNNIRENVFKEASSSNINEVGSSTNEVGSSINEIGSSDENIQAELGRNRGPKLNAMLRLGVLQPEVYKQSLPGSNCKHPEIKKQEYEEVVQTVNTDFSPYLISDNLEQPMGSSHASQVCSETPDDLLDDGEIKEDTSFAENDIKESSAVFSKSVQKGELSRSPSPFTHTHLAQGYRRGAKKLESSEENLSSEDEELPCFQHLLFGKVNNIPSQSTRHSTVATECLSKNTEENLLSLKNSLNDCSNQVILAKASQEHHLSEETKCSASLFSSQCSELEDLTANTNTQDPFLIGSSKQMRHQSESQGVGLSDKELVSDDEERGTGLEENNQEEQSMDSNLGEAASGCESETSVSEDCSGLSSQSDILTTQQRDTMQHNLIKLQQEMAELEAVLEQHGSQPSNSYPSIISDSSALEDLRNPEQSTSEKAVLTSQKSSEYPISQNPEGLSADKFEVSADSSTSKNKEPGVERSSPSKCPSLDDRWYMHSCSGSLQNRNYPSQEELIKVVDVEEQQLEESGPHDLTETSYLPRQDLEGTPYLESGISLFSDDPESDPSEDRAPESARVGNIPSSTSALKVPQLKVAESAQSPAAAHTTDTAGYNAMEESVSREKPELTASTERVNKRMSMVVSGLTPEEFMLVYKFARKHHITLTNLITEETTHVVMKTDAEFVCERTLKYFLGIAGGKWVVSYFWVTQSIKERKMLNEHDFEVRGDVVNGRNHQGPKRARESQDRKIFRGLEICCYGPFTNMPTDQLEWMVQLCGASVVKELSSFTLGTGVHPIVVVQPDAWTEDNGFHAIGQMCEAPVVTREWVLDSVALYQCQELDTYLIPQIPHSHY
#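 Rhodamine-labelled pBACH1 10-mer (100 nM) bound to BRCT domain (100 nM) at pH 7.3; compounds incubated 12 min room temperature, polarization read. Free peptide defines full inhibition; unlabelled decapeptide titrated as control.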
# BRCT inh green: blocks human BRCA1 BRCT binding to phosphopeptide, green readout | P38398 | BRCA1 BRCT-phosphopeptide binding, green fluorescence polarization | Potency, µM (titrated, usually from 76.9 µM), inactives show top-dose activity change, negative = inhibition, hits mostly inhibitors | 75,000 tested, 0.05% active | AID 875;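 also: potency is read from the fitted curve at half-maximal effect; plate controls were peptide without protein for full effect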
#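 Compounds were incubated for 12 min at room temperature with a complex of 100 nM fluorescein-tagged pBACH1 decapeptide and 250 nM His-tagged BRCT protein. Buffer was phosphate pH 7.3 with EDTA, DTT and Tween 20. Disruption of binding lowers the polarization signal.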
# TSHR ag: activates the human thyroid stimulating hormone receptor; 73,000 tested, 0.48% active; P16473; HEK293-CNG-TSHR cells (CNG channel as cAMP sensor), membrane potential dye, cAMP; Potency, µM (highest dose often 57.1 µM), for the others: at the top dose activation, usual class: activators; active = well fitted activation curve with a large enough effect in the main read-out, with a control signal flat, not every such curve was filed as active; inconclusive = small, poorly fitted or top-dose-only effect, or a change in a side signal; inactive = no such curve, though single readings can be large or run the other way; % of control where 0% means no effect;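 also: the control signal comes from parental cells without the receptor; potency is read from the fitted curve at half-maximal effect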
#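 HEK 293 cells stably expressing TSHR and a cAMP-gated CNG channel; parental CNG-only cells as counterscreen. Cells preloaded 60 min with membrane potential dye plus 100 uM RO 20-1724, then compound 30 min; fluorescence read at 590 nm.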
# YjeE inh: inhibitors of E. coli YjeE (TsaE). purified YjeE enzyme, qHTS inhibition assay. 71,000 tested, 0.05% active. Potency, µM. AID 605
#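 Purified YjeE (10 uM) with BODIPY Texas Red-labeled ADP probe (2 uM); compounds pin-transferred, 15 min at room temperature. Binding inhibition read as decreased fluorescence polarization; ADP titration as control.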
# Hsp90 Hop PPI: changes Hsp90-Hop TPR2A binding signal, up or down | AlphaScreen TPR2A-His6 binding biotin-Hsp90 C-terminal peptide | Potency, µM (series often up to 57 µM), for inactives: at the highest dose activity change, negative = inhibition | 71,000 tested, 0.44% active; active = well fitted curve in either direction with a large enough effect; inconclusive = small, poorly fitted or top-dose-only effect, or another doubt; also: potency is read from the fitted curve at half-maximal effect; % is scaled to controls: 0 for no effect and ±100 for the full control effect
# HEK293 cAMP cs: raises cAMP in parental HEK293 cells, TSHR agonist counter-screen; parental HEK293 CNG cAMP sensor, membrane potential fluorescence; Potency, µM (highest dose often 57.1 µM), for the others: top-dose activation, hits mostly activators; 73,000 tested, 2.5% active; also: potency is read from the fitted curve at half-maximal effect; % of control where 0% means no effect; nearly all actives have a fitted effect of over 55% in size
#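 Parental HEK 293 cells stably expressing a modified CNG channel (no TSHR) report cAMP rise as membrane depolarization. Membrane potential dye with 100 uM RO 20-1724 was loaded for 60 min at room temperature, then compound added for 30 min; fluorescence read at 590 nm.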
# An asterisk follows results filed as active; i = inactive; ? = inconclusive; · = not tested or not shown; ! = repeats disagree; [ ] = another dose, or the depositor's remark. Unless noted, calls follow the shape of the dose curve; as a rule, active = well fitted curve in the direction sought with a large enough effect; inconclusive = small, poorly fitted or top-dose-only effect, or another doubt; inactive = no such curve, though single readings can be large; an effect the other way counts as inactive or inconclusive.
SMILES,BRCT inh red,BRCT inh green,TSHR ag,YjeE inh,Hsp90 Hop PPI,HEK293 cAMP cs
O=C(CN(Cc1cccs1)C(=O)CN1C(=O)COc2ccccc21)NCc1ccco1,-1%,-2%,?,i,-3%,16µM*
COc1ccc(-c2coc3ccc(O[C@@H]4O[C@@H](COC(C)=O)[C@@H](OC(C)=O)[C@@H](OC(C)=O)[C@H]4OC(C)=O)cc3c2=O)cc1,·,·,2%,i,5%,3%
COc1ccc(C(=O)n2c(-c3ccco3)nc3ccccc32)cc1,-1%,0%,?,i,4%,25µM*
CC(C)=CCNc1ncnc2c1c(C#N)cn2[C@H]1O[C@@H](CO)[C@@H](O)[C@@H]1O,0%[15.4 µM],2%[15.4 µM],2%[11.4 µM],i,-2%[11 µM],-4%[11.4 µM]
COc1cccc(Cn2c(=O)c(C)nc3cnc(Oc4cccc(Cl)c4)nc32)c1,1%,28%,?,i,6%,?
CCCn1c(-c2ccc(F)cc2)nc2c(NCCN(C)C)nc(C)nc21,-1%,0%,?,i,-5%,?
Cc1cc(C)n(-c2nc(NCC3CCCO3)c3c4c(sc3n2)COC(C)(C)C4)n1 (configuration not stated),1%,-1%,?,i,-9%,25µM*
CCCC/C=C/C(NC(=O)C(C)(C)C)c1ccccc1 (configuration not stated),1%,-1%,?,i,-7%,25µM*
Fc1ccccc1CSc1nnc(-c2cnccn2)n1Cc1ccco1,0%,1%,?,i,-6%,25µM*
CC(C)(C)c1[nH]nc2c1C(c1cccnc1)C(C#N)=C(N)O2 (configuration not stated),2%,-1%,3%,·,·,-2%
O=c1cc(-c2ccccc2)oc2cc(O[C@H]3O[C@H](CO)[C@@H](O)[C@H](O)[C@@H]3O)c(O)c(O)c12,·,·,0%,i,-6%,0%
COC(=O)[C@H](CCSC)NC(=O)C/C=C\[C@@H](C)CO,2%[15.4 µM],-2%[15.4 µM],-5%[11.4 µM],·,·,-4%[11.4 µM]
c1ccc(-c2noc(CSc3nnc(Cc4cccs4)n3-c3ccccc3)n2)cc1,-2%,1%,?,i,-17%,25µM*
O=c1ccc2c(OCCCCc3ccccc3)c3ccoc3cc2o1,-2%,1%,?,i,?,25µM*
CCN1C(C)=C(C(=O)OC)C(c2ccccc2)N2C(=O)[C@@]3(C(=O)OC)O[C@@]12C1C(=O)N(C)C(=O)C13 (some centres not stated),2%[15.4 µM],-1%[15.4 µM],1%[11.4 µM],·,·,2%[11.4 µM]
COc1ccc(C(c2nnnn2Cc2ccccc2)N2CCN(C(=O)c3ccco3)CC2)cc1 (configuration not stated),1%,-1%,?,i,-4%,?
CCC(=O)O[C@H]1C(O[C@@H]2C(C)[C@H](O[C@H]3C[C@@](C)(OC)C(O)C(C)O3)C(C)C(=O)OC(CC)[C@@](C)(O)C(O)[C@H](C)C(=O)C(C)C[C@]2(C)O)OC(C)CC1N(C)C (some centres not stated),-6%,0%[3.08 µM],·,·,·,·
CC1(C)Cc2c(C#N)c(N3CCCC3)nc(-c3ccco3)c2CO1,0%,2%,12%,i,25µM*,5%
CC(C)C(OC(=O)c1cc2sccc2n1C)C(=O)NCC1CCCO1 (configuration not stated),0%,0%,?,i,-2%,2µM*
CCOc1ccc(-c2nnc3sc(COc4ccc(C)cc4)nn23)cc1,2%,0%,?,i,-4%,20µM*
CCCC/C=C/C(NC(=O)c1ccc(C(=O)OC)cc1)c1ccccc1 (configuration not stated),-2%,-2%,?,i,-3%,25µM*
COc1ccccc1-c1ccc2ncnc(NCc3cnc(C)cn3)c2c1,-2%,2%,?,i,-2%,25µM*
O=C(COc1ccccc1)Nc1ccccc1N1CCN(c2ccc(F)cc2)CC1,-2%,-2%,?,i,-1%,7.9µM*
CC(=O)Oc1cc(OC(C)=O)c2c(=O)cc(-c3ccc(OC(C)=O)c(OC(C)=O)c3)oc2c1,1%,-4%,-6%,i,-3%,-10%
Cc1ccc2cc(C#N)c(NCCNC(=O)C3CCC3)nc2c1C,-1%,-2%,·,i,0%,28%
SMILES,BRCT inh red,BRCT inh green,TSHR ag,YjeE inh,Hsp90 Hop PPI,HEK293 cAMP cs
COc1ccccc1-c1nnc2sc(COc3ccc(Cl)cc3Cl)nn12,-1%,0%,?,i,-6%,?
CCOc1ccc(C(C)=O)cc1CSc1nnc(-c2cccs2)n1CC1CCCO1 (configuration not stated),0%,1%,?,i,-4%,10µM*
CCN1C(=O)C2(Nc3ccccc3-c3nc4ccccc4n32)c2cc(OC)ccc21 (configuration not stated),0%,-2%,?,i,-10%,7.9µM*
Cc1cc(-c2nnco2)c(C)n1-c1ccc(F)cc1,1%,-1%,?,i,-5%,16µM*
Cc1cc(OC2CCCCC2)nc(-c2ccccc2O)n1,-1%,-1%,17%[11.4 µM],i,3.2µM*,15%[11.4 µM]
Cc1ccc(C)c(NC(=O)c2ccc3c(c2)N(Cc2ccc(F)cc2)C(=O)CS3=O)c1 (configuration not stated),1%,0%,?,i,-1%,32µM*
O=C(CN1CCOCC1)Nc1ccccc1-c1ccccc1,3%,-1%,4%,i,0%,14%
Cc1nc(SCC(=O)NCc2ccco2)c2c3c(sc2n1)CCCC3,-2%,0%,?,i,-4%,13µM*
O=C(Nc1ccccc1)c1ccc(Cc2nc3ccccc3[nH]2)cc1,0%,-4%,-5%,·,·,-11%
C=CCC1C=CC(Oc2ccc(OC)cc2)C(CO)O1 (configuration not stated),0%[15.4 µM],1%[15.4 µM],-2%[11.4 µM],·,·,2%[11.4 µM]
COc1ccc(OC)c(CNC(=O)C2CCN(S(=O)(=O)N3CCCC3)CC2)c1,-1%,-2%,1%[11.4 µM],i,0%,3%
CCCCn1c(NC(=O)c2ccccc2)nc2ccccc21,1%,-1%,?,i,24%,32µM*
COc1ccc(-c2cc(C(F)(F)F)n3ncc(C(=O)NCC4CCCO4)c3n2)cc1 (configuration not stated),1%,-2%,?,i,?,10µM*
CCCC(c1nnnn1Cc1cccs1)N1CCN(C2CCCC2)CC1 (configuration not stated),1%,0%,?,i,-1%,?
O=C(CN(Cc1ccc2c(c1)OCO2)C(=O)CSc1nc2ccccc2o1)NC1CCCCC1,-1%,0%,?,i,1%,16µM*
Nc1nnc(SCC(=O)NCc2ccc3c(c2)OCO3)s1,-1%,-2%,-8%,i,-3%,-6%
O=C(Nc1ccccc1N1CCN(c2ccc(F)cc2)CC1)c1ccccc1,-2%,-3%,?,i,3%,6.3µM*
